Compound in the test: Nc1ncnc2c1ncn2[C@@H]1O[C@H](COP(=O)(O)OP(=O)(O)OP(=O)(O)O)[C@@H](O)[C@H]1O [adenosine triphosphate]
The test can be described thus: NP40-soluble protein abundance relative to vehicle (solubility fold change) (ratio); higher = more soluble protein in presence of ATP. In short, it runs like this: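 Values are fold changes against the detergent-processed vehicle, based on vsn-normalised intensities. Jurkat crude lysate was treated at eight concentrations from 0.1 to 10 mM (10 min at room temperature, then 3 min at 37 °C), solubilised with 0.8% NP40 and benzonase, ultracentrifuged and analysed by TMT-labelled LC-MS/MS over three independent experiments.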

± gives the standard deviation of the averaged measurements. About 6,500 targets were measured; listed, in parts, are those with the largest changes and a random draw of the rest.

Chain of UniProt P49761 (P49761 whole entry, looked up): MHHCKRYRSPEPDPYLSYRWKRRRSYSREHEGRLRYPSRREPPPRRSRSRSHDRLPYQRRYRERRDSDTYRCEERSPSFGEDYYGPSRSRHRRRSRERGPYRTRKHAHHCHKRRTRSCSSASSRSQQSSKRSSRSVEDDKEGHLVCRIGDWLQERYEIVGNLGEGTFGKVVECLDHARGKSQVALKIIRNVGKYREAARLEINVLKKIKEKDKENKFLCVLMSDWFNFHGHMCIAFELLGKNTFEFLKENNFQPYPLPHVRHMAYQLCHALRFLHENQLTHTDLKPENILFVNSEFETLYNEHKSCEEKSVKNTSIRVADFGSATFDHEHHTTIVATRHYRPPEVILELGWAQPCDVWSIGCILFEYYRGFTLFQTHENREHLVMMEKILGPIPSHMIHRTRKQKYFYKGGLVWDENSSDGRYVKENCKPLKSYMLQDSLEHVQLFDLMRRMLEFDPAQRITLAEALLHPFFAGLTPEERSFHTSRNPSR
Chain of UniProt P35998 (P35998 whole entry): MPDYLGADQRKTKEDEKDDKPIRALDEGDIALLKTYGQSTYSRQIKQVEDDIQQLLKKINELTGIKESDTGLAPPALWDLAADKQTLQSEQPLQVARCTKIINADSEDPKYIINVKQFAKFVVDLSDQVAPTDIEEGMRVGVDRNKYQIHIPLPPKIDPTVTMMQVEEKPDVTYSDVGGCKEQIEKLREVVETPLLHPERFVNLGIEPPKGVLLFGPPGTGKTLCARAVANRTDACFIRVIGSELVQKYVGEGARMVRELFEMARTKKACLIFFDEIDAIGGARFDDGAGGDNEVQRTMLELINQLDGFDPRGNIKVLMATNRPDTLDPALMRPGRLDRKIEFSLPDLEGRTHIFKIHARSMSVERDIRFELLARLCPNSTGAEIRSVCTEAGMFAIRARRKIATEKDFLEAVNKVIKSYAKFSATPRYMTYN
Chain of UniProt P06576 (P06576 whole entry, one chain of several): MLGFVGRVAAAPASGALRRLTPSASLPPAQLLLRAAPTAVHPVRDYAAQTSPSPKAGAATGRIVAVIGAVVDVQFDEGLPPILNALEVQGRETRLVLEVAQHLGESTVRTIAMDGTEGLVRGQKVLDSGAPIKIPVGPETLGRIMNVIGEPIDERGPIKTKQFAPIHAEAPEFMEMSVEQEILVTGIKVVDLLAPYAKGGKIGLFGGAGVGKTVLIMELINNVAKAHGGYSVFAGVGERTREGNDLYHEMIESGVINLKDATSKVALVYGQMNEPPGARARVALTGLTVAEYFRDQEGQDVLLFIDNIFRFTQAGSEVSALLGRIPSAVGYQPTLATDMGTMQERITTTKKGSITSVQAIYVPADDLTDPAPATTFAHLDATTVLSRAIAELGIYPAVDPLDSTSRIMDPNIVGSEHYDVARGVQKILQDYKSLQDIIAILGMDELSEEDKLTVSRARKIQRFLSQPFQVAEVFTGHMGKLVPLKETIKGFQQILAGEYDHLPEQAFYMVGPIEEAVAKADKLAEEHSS
Chain of UniProt P46019 (P46019 whole entry): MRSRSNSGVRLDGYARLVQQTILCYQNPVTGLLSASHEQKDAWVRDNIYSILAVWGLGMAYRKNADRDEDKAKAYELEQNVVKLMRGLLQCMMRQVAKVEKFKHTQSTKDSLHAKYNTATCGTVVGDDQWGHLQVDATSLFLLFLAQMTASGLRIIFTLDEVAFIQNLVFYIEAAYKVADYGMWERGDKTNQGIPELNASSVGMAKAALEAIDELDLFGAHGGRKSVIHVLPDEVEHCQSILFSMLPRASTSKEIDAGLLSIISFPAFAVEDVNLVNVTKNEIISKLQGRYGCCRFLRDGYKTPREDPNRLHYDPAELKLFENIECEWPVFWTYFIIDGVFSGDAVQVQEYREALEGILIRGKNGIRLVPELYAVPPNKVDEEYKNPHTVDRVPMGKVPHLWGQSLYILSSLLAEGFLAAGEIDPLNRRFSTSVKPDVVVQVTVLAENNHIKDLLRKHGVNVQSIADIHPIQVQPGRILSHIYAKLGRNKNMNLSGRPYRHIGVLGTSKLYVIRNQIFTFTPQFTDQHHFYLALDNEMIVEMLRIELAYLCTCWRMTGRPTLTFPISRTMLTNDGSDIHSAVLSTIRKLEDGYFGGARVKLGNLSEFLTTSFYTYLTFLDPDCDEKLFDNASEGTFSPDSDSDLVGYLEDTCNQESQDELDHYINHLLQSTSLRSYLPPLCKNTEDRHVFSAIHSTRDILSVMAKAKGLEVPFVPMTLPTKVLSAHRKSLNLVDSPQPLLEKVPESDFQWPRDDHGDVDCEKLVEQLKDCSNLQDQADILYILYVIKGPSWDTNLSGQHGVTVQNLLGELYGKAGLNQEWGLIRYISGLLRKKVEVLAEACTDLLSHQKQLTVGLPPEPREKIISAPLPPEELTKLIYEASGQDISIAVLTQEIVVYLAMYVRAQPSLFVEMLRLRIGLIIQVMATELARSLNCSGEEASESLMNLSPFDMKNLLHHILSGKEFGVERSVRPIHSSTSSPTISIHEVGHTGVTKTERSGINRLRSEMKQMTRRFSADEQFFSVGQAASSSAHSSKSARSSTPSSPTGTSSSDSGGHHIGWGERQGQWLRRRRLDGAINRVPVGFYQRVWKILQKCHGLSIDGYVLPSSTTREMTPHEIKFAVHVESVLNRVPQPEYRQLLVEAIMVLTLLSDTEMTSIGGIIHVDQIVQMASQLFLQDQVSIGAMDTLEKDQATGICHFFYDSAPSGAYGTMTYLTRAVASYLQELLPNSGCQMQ
Chain of UniProt P42285 (P42285 whole entry): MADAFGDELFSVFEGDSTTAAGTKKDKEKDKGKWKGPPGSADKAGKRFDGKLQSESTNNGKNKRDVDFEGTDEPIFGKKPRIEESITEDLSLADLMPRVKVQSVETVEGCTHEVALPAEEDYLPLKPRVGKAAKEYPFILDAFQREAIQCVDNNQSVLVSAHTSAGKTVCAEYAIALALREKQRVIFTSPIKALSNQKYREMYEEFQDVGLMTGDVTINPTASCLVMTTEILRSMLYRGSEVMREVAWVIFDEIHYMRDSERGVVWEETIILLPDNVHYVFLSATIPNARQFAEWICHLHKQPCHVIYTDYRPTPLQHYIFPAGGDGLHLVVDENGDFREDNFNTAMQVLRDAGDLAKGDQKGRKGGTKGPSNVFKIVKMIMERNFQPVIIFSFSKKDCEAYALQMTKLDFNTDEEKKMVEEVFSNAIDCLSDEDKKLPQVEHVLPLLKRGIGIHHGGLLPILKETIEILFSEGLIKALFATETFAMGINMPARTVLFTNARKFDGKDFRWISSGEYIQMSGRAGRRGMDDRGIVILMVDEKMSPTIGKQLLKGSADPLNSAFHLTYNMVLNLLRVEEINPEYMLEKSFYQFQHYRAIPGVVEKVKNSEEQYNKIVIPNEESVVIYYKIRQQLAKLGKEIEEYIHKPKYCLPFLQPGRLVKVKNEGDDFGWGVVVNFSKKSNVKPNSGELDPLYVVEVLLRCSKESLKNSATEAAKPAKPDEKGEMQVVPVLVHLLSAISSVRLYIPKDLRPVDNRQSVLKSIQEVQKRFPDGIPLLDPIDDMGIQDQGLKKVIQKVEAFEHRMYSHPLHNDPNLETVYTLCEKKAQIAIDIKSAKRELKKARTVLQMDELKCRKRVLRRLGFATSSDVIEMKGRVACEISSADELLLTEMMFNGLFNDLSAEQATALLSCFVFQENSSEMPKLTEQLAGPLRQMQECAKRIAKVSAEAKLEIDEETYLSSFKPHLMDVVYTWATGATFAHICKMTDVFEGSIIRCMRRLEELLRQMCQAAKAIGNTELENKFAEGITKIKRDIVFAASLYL
Chain of UniProt P08621 (P08621 whole entry): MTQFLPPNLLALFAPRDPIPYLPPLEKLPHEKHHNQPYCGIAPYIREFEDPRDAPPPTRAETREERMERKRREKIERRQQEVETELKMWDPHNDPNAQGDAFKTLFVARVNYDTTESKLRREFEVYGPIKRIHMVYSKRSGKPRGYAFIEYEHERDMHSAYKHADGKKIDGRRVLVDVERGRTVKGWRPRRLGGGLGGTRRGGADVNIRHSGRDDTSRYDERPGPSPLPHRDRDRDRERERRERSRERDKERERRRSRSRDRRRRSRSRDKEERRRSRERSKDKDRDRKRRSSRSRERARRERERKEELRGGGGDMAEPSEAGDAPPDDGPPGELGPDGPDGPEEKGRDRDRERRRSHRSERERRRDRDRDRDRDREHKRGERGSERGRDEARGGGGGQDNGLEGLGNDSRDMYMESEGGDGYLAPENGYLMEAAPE
Chain of UniProt P23025 (P23025 whole entry): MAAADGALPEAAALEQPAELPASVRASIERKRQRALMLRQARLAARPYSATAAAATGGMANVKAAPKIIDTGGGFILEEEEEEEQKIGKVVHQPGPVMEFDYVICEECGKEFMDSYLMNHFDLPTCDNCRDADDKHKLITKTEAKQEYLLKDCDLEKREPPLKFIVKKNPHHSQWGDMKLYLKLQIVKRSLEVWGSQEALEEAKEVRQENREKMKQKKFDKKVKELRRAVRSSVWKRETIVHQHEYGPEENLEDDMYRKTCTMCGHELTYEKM
Chain of UniProt P62937 (P62937 whole entry, looked up): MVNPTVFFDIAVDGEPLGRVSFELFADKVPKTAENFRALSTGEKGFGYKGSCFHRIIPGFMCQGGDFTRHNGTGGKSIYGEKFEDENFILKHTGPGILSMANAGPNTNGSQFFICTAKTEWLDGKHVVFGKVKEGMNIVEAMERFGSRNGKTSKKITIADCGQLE
Chain of UniProt P08134 (P08134 whole entry, one chain of several): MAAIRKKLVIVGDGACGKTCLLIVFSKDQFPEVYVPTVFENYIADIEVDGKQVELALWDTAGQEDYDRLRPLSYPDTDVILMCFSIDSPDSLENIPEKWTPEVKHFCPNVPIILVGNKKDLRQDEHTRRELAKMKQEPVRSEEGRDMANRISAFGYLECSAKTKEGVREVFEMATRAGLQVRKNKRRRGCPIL
Chain of UniProt O75531 (O75531 whole entry): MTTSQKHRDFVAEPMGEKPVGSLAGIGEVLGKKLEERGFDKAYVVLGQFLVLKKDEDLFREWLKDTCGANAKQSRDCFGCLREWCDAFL

As for UniProt O75400|O75400-2, the NP40-soluble protein abundance reads like this: (concentration: 1mM) 1.35 ± 0.075; (concentration: 2mM) 1.44 ± 0.086; (concentration: 4mM) 1.65 ± 0.097; (concentration: 6mM) 2.14 ± 0.13; (concentration: 8mM) 2.39 ± 0.13; (concentration: 10mM) 2.62 ± 0.2.
Take PHKA2 (UniProt P46019): the NP40-soluble protein abundance by setting is: (concentration: 1mM) 0.975 ± 0.071; (concentration: 2mM) 0.9386 ± 0.0054; (concentration: 4mM) 0.92 ± 0.033; (concentration: 6mM) 0.932 ± 0.087; (concentration: 8mM) 0.95 ± 0.028; (concentration: 10mM) 0.919 ± 0.029.
As to UniProt P61225, the NP40-soluble protein abundance (concentration: 1mM) amounted to 1.01 ± 0.074; the NP40-soluble protein abundance (concentration: 2mM) was found to be 0.921 ± 0.091; the NP40-soluble protein abundance (concentration: 4mM) is 0.92 ± 0.082; the NP40-soluble protein abundance (concentration: 6mM) amounted to 0.846 ± 0.11; the NP40-soluble protein abundance (concentration: 8mM) was 0.932 ± 0.065; the NP40-soluble protein abundance (concentration: 10mM) is 0.932 ± 0.016.
For the target UniProt P08134|Q5JR08, the NP40-soluble protein abundance runs as follows: (concentration: 1mM) 0.974 ± 0.053; (concentration: 2mM) 0.998 ± 0.031; (concentration: 4mM) 0.975 ± 0.024; (concentration: 6mM) 1 ± 0.05; (concentration: 8mM) 0.957 ± 0.067; (concentration: 10mM) 0.971 ± 0.027.
Regarding UniProt P06576|F8W0P7, the NP40-soluble protein abundance is, setting by setting: (concentration: 1mM) 0.822 ± 0.18; (concentration: 2mM) 1.04 ± 0.22; (concentration: 4mM) 0.825 ± 0.21; (concentration: 6mM) 1.07 ± 0.2; (concentration: 8mM) 1.05 ± 0.16; (concentration: 10mM) 0.814 ± 0.21.
For the target UniProt P42285, the NP40-soluble protein abundance (concentration: 1mM) came to 1.07 ± 0.07; the NP40-soluble protein abundance (concentration: 2mM) is 1.06 ± 0.035; the NP40-soluble protein abundance (concentration: 4mM) was determined as 1.09 ± 0.033; the NP40-soluble protein abundance (concentration: 6mM) came out at 1.07 ± 0.031; the NP40-soluble protein abundance (concentration: 8mM) was 1.2 ± 0.013; the NP40-soluble protein abundance (concentration: 10mM) turned out to be 1.21 ± 0.066.
Consider RFC3 (UniProt P40938), for which the NP40-soluble protein abundance turned out to be 1.25 ± 0.036 (concentration: 1mM); 1.3 ± 0.041 (concentration: 2mM); 1.31 ± 0.041 (concentration: 4mM); 1.31 ± 0.039 (concentration: 6mM); 1.35 ± 0.061 (concentration: 8mM); 1.36 ± 0.046 (concentration: 10mM).
Turning to XPA (UniProt P23025), the NP40-soluble protein abundance reads like this: (concentration: 1mM) 0.975 ± 0.021; (concentration: 2mM) 0.979 ± 0.033; (concentration: 4mM) 0.965 ± 0.054; (concentration: 6mM) 1.02 ± 0.027; (concentration: 8mM) 0.954 ± 0.1; (concentration: 10mM) 0.968 ± 0.05.
For BANF1 (UniProt O75531), the NP40-soluble protein abundance runs as follows: (concentration: 1mM) 5.83 ± 1.6; (concentration: 2mM) 5.36 ± 0.56; (concentration: 4mM) 5.89 ± 1.4; (concentration: 6mM) 6.26 ± 1.4; (concentration: 8mM) 5.6 ± 0.81; (concentration: 10mM) 5.02 ± 1.8.
For TMEM63A (UniProt O94886), the NP40-soluble protein abundance turned out to be 0.9962 ± 0.0062 (concentration: 1mM); 1.016 ± 0.004 (concentration: 2mM); 1.01 ± 0.023 (concentration: 4mM); 1.0012 ± 0.00078 (concentration: 6mM); 0.961 ± 0.024 (concentration: 8mM); 0.979 ± 0.01 (concentration: 10mM).
Turning to UniProt P62937|P62937-2, the NP40-soluble protein abundance runs as follows: (concentration: 1mM) 0.914 ± 0.063; (concentration: 2mM) 1.02 ± 0.05; (concentration: 4mM) 0.894 ± 0.091; (concentration: 6mM) 0.992 ± 0.084; (concentration: 8mM) 0.882 ± 0.11; (concentration: 10mM) 0.962 ± 0.056.
In the case of UniProt P12268|H0Y4R1, the NP40-soluble protein abundance by setting is: (concentration: 1mM) 1.14 ± 0.2; (concentration: 2mM) 0.858 ± 0.18; (concentration: 4mM) 0.957 ± 0.03; (concentration: 6mM) 0.745 ± 0.14; (concentration: 8mM) 0.636 ± 0.064; (concentration: 10mM) 0.587 ± 0.058.
Take PSMC2 (UniProt P35998): the NP40-soluble protein abundance runs as follows: (concentration: 1mM) 0.9515 ± 0.0057; (concentration: 2mM) 0.914 ± 0.029; (concentration: 4mM) 0.882 ± 0.016; (concentration: 6mM) 0.908 ± 0.1; (concentration: 8mM) 0.899 ± 0.053; (concentration: 10mM) 0.894 ± 0.047.
Regarding GALT (UniProt P07902), the NP40-soluble protein abundance (concentration: 1mM) worked out at 0.994 ± 0.016; the NP40-soluble protein abundance (concentration: 2mM) came to 0.972 ± 0.068; the NP40-soluble protein abundance (concentration: 4mM) was 0.983 ± 0.053; the NP40-soluble protein abundance (concentration: 6mM) turned out to be 0.9753 ± 0.0077; the NP40-soluble protein abundance (concentration: 8mM) was 0.935 ± 0.029; the NP40-soluble protein abundance (concentration: 10mM) turned out to be 0.947 ± 0.02.
Take SNRPA (UniProt P09012): the NP40-soluble protein abundance by setting is: (concentration: 1mM) 1.01 ± 0.067; (concentration: 2mM) 0.989 ± 0.09; (concentration: 4mM) 0.973 ± 0.093; (concentration: 6mM) 0.984 ± 0.1; (concentration: 8mM) 0.992 ± 0.032; (concentration: 10mM) 0.97 ± 0.006.
Consider UniProt P54274|P54274-2, for which the NP40-soluble protein abundance is, setting by setting: (concentration: 1mM) 1.14 ± 0.12; (concentration: 2mM) 1.27 ± 0.17; (concentration: 4mM) 1.43 ± 0.17; (concentration: 6mM) 1.69 ± 0.26; (concentration: 8mM) 1.58 ± 0.25; (concentration: 10mM) 1.88 ± 0.35.
With UniProt P49761|P49761-1|P49761-3, the NP40-soluble protein abundance runs as follows: (concentration: 1mM) 1.317 ± 0.008; (concentration: 2mM) 1.56 ± 0.035; (concentration: 4mM) 1.54 ± 0.018; (concentration: 6mM) 1.43 ± 0.13; (concentration: 8mM) 1.81 ± 0.23; (concentration: 10mM) 2.065 ± 0.019.
As for UniProt P08621|P08621-2, the NP40-soluble protein abundance is, setting by setting: (concentration: 1mM) 1.33 ± 0.049; (concentration: 2mM) 1.42 ± 0.083; (concentration: 4mM) 1.59 ± 0.078; (concentration: 6mM) 1.74 ± 0.096; (concentration: 8mM) 1.88 ± 0.077; (concentration: 10mM) 1.97 ± 0.14.
